Assay results from PubChem BioAssay AID1159580 (chemical genetic matrix, 2015).
Several values for one entry are separate records, joined by “and”; a condition that tells them apart may be missing. Identical values can stand only once. The campaign covered roughly 5,500 compounds. About 2,000 (36%) were called active. Roughly 18% stayed inconclusive and do not appear here. Cut-off read from the data, not from the text of the source: active = normalized growth mostly below about 0.91 (no sharp cut-off); inconclusive = no clear call, values can overlap the other calls; inactive = mostly above about 0.92. Some of the results follow.

Assay: chemical genetic growth profiling, strain panel (AID 1159580);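 note: tested at 20 µM; growth read once vehicle control cultures reached saturation at 30 °C; 1 = growth at the plate median or of vehicle wells; lower values mean less growth of the strain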
Settings: S. cerevisiae deletion strains, growth OD

Measured: normalized growth

Clc1ccc(C(c2ccccc2Cl)C(Cl)Cl)cc1 (centres undefined)
inactive: locus YAL013W, strain DEP1, hits give low values 0.997 | locus YAL021C, strain ccr4, hits give low values 1.07 | locus YAL026C, strain drs2, hits give low values 0.943 | locus YAL030W, strain snc1, hits give low values 0.94 | locus YAL040C, strain CLN3, hits give low values 1 | locus YBL061C, strain skt5, hits give low values 0.948 | locus YBR009C, strain hhf1, hits give low values 0.928 | locus YBR021W, strain FUR4, hits give low values 0.949 | locus YBR023C, strain chs3, hits give low values 0.973 | locus YBR171W, strain sec66, hits give low values 0.941 | locus YBR229C, strain ROT2, hits give low values 0.998 | locus YBR231C, strain swc5, hits give low values 0.964 | locus YBR279W, strain paf1, hits give low values 0.987 | locus YCL011C, strain gbp2, hits give low values 0.918 | locus YCL016C, strain dcc1, hits give low values 0.97 | locus YCL029C, strain bik1, hits give low values 0.986 | locus YCL061C, strain MRC1 (second series), hits give low values 1.01 | locus YCL069W, strain vba3, hits give low values 0.982 | locus YCR088W, strain abp1, hits give low values 0.988 | locus YDL005C, strain med2, hits give low values 0.967 | locus YDL035C, strain GPR1, hits give low values 1 | locus YDL040C, strain nat1, hits give low values 0.989 | locus YDL074C, strain BRE1, hits give low values 0.956 | locus YDL101C, strain DUN1, hits give low values 1 | locus YDL134C, strain PPH21, hits give low values 0.993 | locus YDL185W, strain tfp1, hits give low values 0.984 | locus YDL192W, strain arf1, hits give low values 0.989 | locus YDR001C, strain nth1, hits give low values 0.981 | locus YDR069C, strain doa4, hits give low values 0.915 | locus YDR101C, strain arx1, hits give low values 0.987 | locus YDR137W, strain rgp1, hits give low values 0.932 | locus YDR150W, strain NUM1, hits give low values 1.02 | locus YDR159W, strain sac3, hits give low values 1 | locus YDR162C, strain NBP2, hits give low values 1.02 | locus YDR195W, strain ref2 1.06 | locus YDR297W, strain sur2, hits give low values 0.956 | locus YDR318W, strain mcm21, hits give low values 0.985 | locus YDR334W, strain swr1, hits give low values 0.962 | locus YDR335W, strain msn5, hits give low values 0.967 | locus YDR363W, strain ESC2, hits give low values 1.01 | locus YDR388W, hits give low values 0.991 | locus YDR392W, strain spt3, hits give low values 0.869 | locus YDR502C, strain sam2, hits give low values 0.984 | locus YEL003W, strain gim4, hits give low values 0.969 | locus YEL037C, strain rad23, hits give low values 0.983 | locus YEL061C, strain CIN8 (second series), hits give low values 0.984 | locus YEL061C, strain CIN8, hits give low values 1 | locus YER015W, strain faa2, hits give low values 0.978 | locus YER016W, strain bim1, hits give low values 1.02 | locus YER110C, hits give low values 0.986 | locus YER111C, strain swi4, hits give low values 0.986 | locus YER155C, strain BEM2 (second series), hits give low values 0.96 | locus YER155C, strain BEM2, hits give low values 0.994 | locus YER167W, strain BCK2, hits give low values 1 | locus YFR010W, strain ubp6, hits give low values 0.942 | locus YGL078C, strain dbp3, hits give low values 0.99 | locus YGL086W, strain mad1, hits give low values 0.981 | locus YGL167C, strain pmr1, hits give low values 0.972 | locus YGL173C, strain kem1, hits give low values 0.936 | locus YGL227W, strain vid30, hits give low values 0.987 | locus YGL240W, strain doc1, hits give low values 0.925 | locus YGL248W, strain PDE1, hits give low values 0.993 | locus YGL253W, strain hxk2, hits give low values 0.977 | locus YGR078C, strain PAC10, hits give low values 0.987 and 0.999 | locus YGR135W, strain pre9, hits give low values 0.968 | locus YGR229C, strain SMI1, hits give low values 0.978 and 1.01 | locus YGR252W, strain gcn5, hits give low values 0.874 | locus YHR013C, strain ard1, hits give low values 1.11 | locus YHR027C, strain rpn1, hits give low values 0.982 | locus YHR030C, strain SLT2, hits give low values 0.985 and 0.893 | locus YHR079C, strain IRE1 (second series), hits give low values 0.983 | locus YHR079C, strain IRE1, hits give low values 0.947 | locus YHR094C, strain hxt1, hits give low values 0.992 | locus YHR129C, strain ARP1, hits give low values 1 | locus YHR142W, strain chs7, hits give low values 0.919 | locus YHR200W, strain rpn10, hits give low values 0.98 | locus YIL066C, strain RNR3, hits give low values 0.963 | locus YIL073C, strain SPO22, hits give low values 0.952 | locus YIL125W, strain kgd1, hits give low values 0.998 | locus YIR030C, strain dcg1, hits give low values 0.99 | locus YJL092W, strain hpr5, hits give low values 0.961 | locus YJL095W, strain BCK1 (second series), hits give low values 0.973 | locus YJL095W, strain BCK1, hits give low values 1 and 0.933 | locus YJL115W, strain asf1, hits give low values 0.976 | locus YJL134W, strain LCB3, hits give low values 1 | locus YJL154C, strain vps35, hits give low values 0.978 | locus YJL164C, strain tpk1, hits give low values 0.95 | locus YJL168C, strain set2, hits give low values 0.988 | locus YJL187C, strain SWE1 (second series), hits give low values 0.997 | locus YJR043C, strain POL32, hits give low values 1
active: locus YCL061C, strain MRC1, hits give low values 0.907 | locus YER002W, strain NOP16, hits give low values 1.12 [resistant] | locus YJL129C, strain trk1, hits give low values 0.828 | locus YJL166W, strain qcr8, hits give low values 0.825
